Only some compounds are listed: those with a hit (about 2.7% of all), similar ones and a draw of the others.
Tau fibril ThT = tau fibrillization inhibition (ThT binding). P10636. AID 1460. recombinant tau K18 P301L, heparin-induced fibrillization, ThT fluorescence. Potency, µM (top dose mostly 57.4 µM), hits mostly inhibitors. 270,000 compounds, 2.1% hits; also: nearly all actives have a fitted effect of over 55% in size
Target sequence (P10636 561-689 P618L limits assumed): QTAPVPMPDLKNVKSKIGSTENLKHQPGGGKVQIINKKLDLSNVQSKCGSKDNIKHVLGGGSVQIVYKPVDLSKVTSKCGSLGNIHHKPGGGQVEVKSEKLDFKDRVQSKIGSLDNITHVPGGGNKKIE
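Heparin-induced (20 uM) aggregation of recombinant human K18 P301L tau, 15 uM unlabeled with 0.24 uM labeled, pH 7 acetate buffer, 6 hr at 37 C with compound. Fibrils quantified by 30 uM ThT fluorescence after 1 hr ambient incubation.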
Tau fluor counter = counter-screen for tau fibril formation inhibitors. tau K18 P301L Alexa594 fluorescence, heparin fibrillization. 280,000 compounds, 0.93% hits. Potency, µM (doses to about 57.7 µM); also: nearly all actives have a fitted effect of over 55% in size
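Human tau K18 P301L (15 uM unlabeled, 0.24 uM Alexa 594-labeled) in 100 mM sodium acetate pH 7 with 20 uM heparin, 6 hr at 37 C. ThT 30 uM added, 1 hr ambient; Alexa 594 FP and total fluorescence read at 555/632 nm.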
Tau fibril FP = tau fibrillization inhibition (FP); P10636; K18 P301L tau heparin fibrillization, Alexa594 FP, 6 h; Potency, µM (highest dose often 57.7 µM), actives largely listed as inhibitors; 280,000 compounds, 0.39% hits; AID 1468; also: nearly all actives have a fitted effect of over 55% in size
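K18 P301L tau (15 uM unlabeled/0.24 uM Alexa 594-labeled, final) + compound + heparin 20 uM final; 100 mM NaOAc pH 7; 6 hr 37 C; ThT 30 uM final added, 1 hr RT; FP ex 555/em 632 nm.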
FBPA coupling cs = counter-screen for Giardia aldolase inhibitors: coupling enzyme system | coupling enzyme system counterscreen, AmpLite Red fluorescence | activity change, negative = inhibition, % at 58.2 µM, hits read low | 290,000 compounds, 0.67% hits | AID 2472; in the data active = activity change below about -30%
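Counterscreen lacking aldolase: glyceraldehyde-3-phosphate coupling-enzyme reagent preincubated 10 min at RT with compound (at 57.5 uM final), then substrate/coupling system with AmpLite Red added; fluorescence read at 525/598 nm after 20 min RT.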
Each line names hits and unclear results; the compound was inactive in the other large screens; ! = a repeat was not active; [ ] = another dose, or the depositor's remark. Unless noted, calls follow the shape of the dose curve; as a rule, active = well fitted curve in the direction sought with a large enough effect; inconclusive = small, poorly fitted or top-dose-only effect, or another doubt; inactive = no such curve, though single readings can be large; an effect the other way counts as inactive or inconclusive.

CC1=CC(C#N)(C#N)C(C#N)(C#N)C(c2ccccc2)N1 (stereo not drawn)	Tau fibril ThT inconclusive
COCc1[nH]nc2c1C(c1c(F)cccc1Cl)C(C#N)=C(N)O2 (stereo not drawn)	FBPA coupling cs -39
CCOc1ccc(S(=O)(=O)NCc2ccc3c(c2)CCN3C(=O)c2ccc(C)cc2)cc1	none (no result: FBPA coupling cs)
CCN(CC)C(=O)c1cc([N+](=O)[O-])cc2c1-c1ccc([N+](=O)[O-])cc1C2=C(C#N)C#N	Tau fibril ThT 32µM, Tau fluor counter inconclusive, Tau fibril FP inconclusive, FBPA coupling cs -34
Cc1cccc(NS(=O)(=O)c2ccc3[nH]c4c(c3c2)CCCCCC4)c1	Tau fluor counter 11µM[quencher] (no result: FBPA coupling cs)
CC(=O)NCCNC(=O)CCCn1c(=O)[nH]c2ccsc2c1=O	Tau fibril FP inconclusive (no result: FBPA coupling cs)
COC(=O)c1ccc(C2Nc3c(C)cccc3-c3cc(C)nn32)cc1 (stereo not drawn)	Tau fluor counter inconclusive, Tau fibril FP inconclusive (no result: FBPA coupling cs)
COc1ccc(NC(=O)Cn2c(=O)n(Cc3ccccc3)c(=O)c3oc4ccccc4c32)cc1Cl	Tau fibril ThT inconclusive, Tau fibril FP 28µM (no result: FBPA coupling cs)
Cc1[nH]n(-c2ccccc2)c(=O)c1/C=N/N1C(=O)c2cccc3cccc(c23)C1=O	Tau fibril ThT 22.4µM, Tau fluor counter inconclusive
N#C/C(=C1\C(=O)Nc2c(Cl)cc(Cl)cc21)c1nnc2n1CCCCC2	Tau fibril ThT 16µM, Tau fibril FP inconclusive, FBPA coupling cs -38
Cc1ccc(S(=O)(=O)NNc2ccccc2)c(C)c1	Tau fibril ThT 22µM, Tau fibril FP inconclusive
COc1cccc(NS(=O)(=O)c2ccc3[nH]cc(C(=O)N(C)C4CCCCC4)c(=O)c3c2)c1	none (no result: FBPA coupling cs)
O=[N+]([O-])c1ccc(O)c(-c2cc(C(F)(F)F)nc(-c3ccccc3)n2)c1	none (no result: Tau fibril ThT, Tau fluor counter, Tau fibril FP)
CCS(=O)(=O)N1CCc2cc(C(=O)Nc3cc(Cl)ccc3C)ccc21	none (no result: FBPA coupling cs)
CC1=NN(c2nc(-c3ccc(Cl)cc3)cs2)C(=O)C1	Tau fibril ThT 11µM, Tau fluor counter inconclusive
Oc1ccc(/C=N/N2CCN(C3c4ccccc4-c4ccccc43)CC2)c(O)c1	Tau fluor counter 13µM[quencher], Tau fibril FP inconclusive
CC(C)Oc1ccccc1C1NC(=O)CCC1[N+](=O)[O-] (stereo not drawn)	none (no result: Tau fibril ThT, Tau fluor counter, Tau fibril FP)
CC(=O)NC1=C(Nc2ccc(N(C)C)cc2)C(=O)c2ccccc2C1=O	none (no result: Tau fibril ThT, Tau fluor counter, Tau fibril FP)
Cc1cc(-c2ccc(C)c(S(=O)(=O)NC(c3cccs3)C(C)C)c2)on1 (stereo not drawn)	Tau fluor counter inconclusive (no result: FBPA coupling cs)
COc1cccc(C(=O)NC(=S)Nc2ccc3oc(=O)ccc3c2)c1	none
O=C(/C=C/c1ccc(-c2ccccc2[N+](=O)[O-])o1)c1ccc(Br)cc1	Tau fibril ThT 7.9µM, Tau fluor counter inconclusive
CCn1c2ccccc2c2cc(NC(=O)CSc3nnc(-c4cccc(OC)c4)n3N)ccc21	Tau fibril ThT inconclusive, Tau fluor counter 16µM[quencher]
COc1ccc(NC(=O)c2cc(S(=O)(=O)Nc3ccc(OC)cc3)cs2)cc1	Tau fluor counter 13µM[quencher], Tau fibril FP inconclusive
COc1ccc(/C=C/C(=O)c2ccc(C)c([N+](=O)[O-])c2)cc1O	none
COc1ccc(CSc2nc(C)cc(=O)[nH]2)cc1Br	Tau fibril ThT inconclusive
Fc1ccc(Nc2nc(SCc3cccc(F)c3)nc3ccccc23)cc1	Tau fluor counter inconclusive, Tau fibril FP 14µM (no result: FBPA coupling cs)
COC(=O)c1ccc(OCCOc2ccccc2)cc1	Tau fibril ThT inconclusive
N#C/C(=C\c1ccc([N+](=O)[O-])o1)C(=O)Nc1ccc(F)cc1	Tau fibril ThT 14.1µM, Tau fluor counter inconclusive, Tau fibril FP inconclusive
CC(C)C(=O)OCc1cc(=O)n2nc(C3CC3)sc2n1	none (no result: FBPA coupling cs)
Cc1ccc(C)c(NC(=S)Nc2cccc3cnccc23)c1	Tau fibril ThT inconclusive, Tau fibril FP inconclusive, FBPA coupling cs -37
O=c1cc(-c2ccccc2Cl)oc2cc(O)cc(O)c12	none
CCOC(=O)c1cnc2ccc(Cl)cc2c1NCCN(C)C	FBPA coupling cs -57
COc1cc(OC)c(-c2c3cc(O)c(=O)cc-3oc3cc(O)c(O)cc23)cc1OC	Tau fibril ThT 13µM, Tau fibril FP inconclusive
CCN(c1ccccc1)S(=O)(=O)c1ccc(Cl)c(NC(=O)CSc2ncn[nH]2)c1	none
COc1cc2c(cc1OC)C1C(=O)c3c(cc4c(c3O)C=CC(C)(C)O4)OC1CO2 (stereo not drawn)	none
Cc1ccc2nc(CSc3nc(C)cc(C)c3C#N)[nH]c2c1	Tau fibril ThT 13µM, Tau fluor counter inconclusive, Tau fibril FP inconclusive
COc1ccc(-c2nc(CNC(=O)Nc3ccccc3)c(C)o2)cc1	none (no result: FBPA coupling cs)

Source: PubChem (National Center for Advancing Translational Sciences (NCATS))
